From PubChem BioAssay (Tox21)
Records with an inconclusive call do not appear. Unmarked numbers belong to inactive results. Calls of active or inactive are those of the source. Calls follow the shape of the dose curve; as a rule, active = well fitted inhibition curve with a large enough effect in the repeat runs; inconclusive = weak or mixed curves; inactive = no such curve, though single readings can be large or run the other way.

What follows are compounds tested against Cytochrome P450 2C19 (Homo sapiens) (UniProt P33261) (assay: Cytochrome P450 Family 2 Subfamily C Member 19 (CYP2C19) small molecule antagonists: luciferase reporter qHTS assay (AID 1671197; also: nearly all actives have a fitted effect of over 65% in size)). Conditions: P450-Glo CYP2C19 enzyme, luciferin luminescence, 1 h; series mostly up to 115 µM; activity change, negative = inhibition: at the top concentration.
Sequence of Cytochrome P450 2C19 (Homo sapiens) (P33261 whole entry, looked up): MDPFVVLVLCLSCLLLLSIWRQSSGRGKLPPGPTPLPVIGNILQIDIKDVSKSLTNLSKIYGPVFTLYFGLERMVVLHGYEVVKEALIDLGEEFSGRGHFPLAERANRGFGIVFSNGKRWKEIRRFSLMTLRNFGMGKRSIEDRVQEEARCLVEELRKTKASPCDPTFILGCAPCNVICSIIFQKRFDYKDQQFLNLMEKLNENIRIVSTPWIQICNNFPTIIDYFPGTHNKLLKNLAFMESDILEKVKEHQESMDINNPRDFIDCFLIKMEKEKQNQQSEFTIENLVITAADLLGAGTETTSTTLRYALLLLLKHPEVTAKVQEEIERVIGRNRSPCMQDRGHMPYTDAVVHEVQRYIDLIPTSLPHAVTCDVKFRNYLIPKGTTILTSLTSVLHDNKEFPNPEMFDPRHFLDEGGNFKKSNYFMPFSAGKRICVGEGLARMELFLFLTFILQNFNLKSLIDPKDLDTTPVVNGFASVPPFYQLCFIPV
Summary of the method: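 First, compounds are pinned into enzyme-substrate mix and held 10 min at room temperature. Second, NADPH regeneration solution is added and plates incubate 1 h at 37C. Third, detection reagent is added and luminescence read after 20 min.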
% is scaled to controls: 0 for no effect and ±100 for the full control effect; potency is read from the fitted curve at half-maximal effect.

SMILES	activity change, negative = inhibition	Potency
CCCCCCCCCCCCCCC1CO1 (stereo not drawn)	-4.85%	–
CC(=O)O[C@@H]1C(=O)O[C@@H]2[C@H]1OC(=O)[C@@H]2OC(C)=O	3.17% [at 52.9 µM]	–
CC(C)(Oc1ccc(Cl)cc1)C(=O)OCCCOC(=O)C(C)(C)Oc1ccc(Cl)cc1	–	3.47 µM (active)
CCCCC(CC)(CO)CO	–	56.4 µM (active)
N#CCc1cccc(C(F)(F)F)c1	-5.4%	–
CC(C)(C)c1ccc(S)cc1	–	50.2 µM (active)
O=C(O)c1cn(C2CC2)c2cc(Cl)c(F)cc2c1=O	-9.36% [at 52.9 µM]	–
CC[C@@H]1C[C@H](N(Cc2cc(C(F)(F)F)cc(C(F)(F)F)c2)C(C)=O)c2cc(C(F)(F)F)ccc2N1C(=O)OC(C)C	-11.7%	–
CC(C)c1cccc(C(C)C)c1NC(=O)NS(=O)(=O)c1cc(C(C)(C)O)co1	–	11.2 µM (active)
C1CCC2OC2C1 (stereo not drawn)	-13.1%	–
CC(C)CCCC(C)CCO (stereo not drawn)	2.79%	–
O=[N+]([O-])c1cccc(Cl)c1Cl	8.19%	–
CCCCCCCCN(C)C	8.29%	–
O=C(C(=O)c1ccc(Br)cc1)c1ccc(Br)cc1	–	0.352 µM (active)
CC(C)CC=O	–	35.6 µM (active)
CC(=O)OCCc1ccccc1	21%	–
COc1ccc(C(C)=O)cc1	-13.7%	–
O=C(/C=C/c1ccc(O)c(O)c1)O[C@@H]1C[C@](O)(C(=O)O)C[C@@H](O)[C@H]1O	–	80.9 µM (active)
COC(Cc1ccccc1)OC	-9.52%	–
O=C(Cl)c1c(Cl)cccc1Cl	–	36 µM (active)
CCCCCCCCC(CO)CCCCCC (stereo not drawn)	–	31.7 µM (active)
CC(=O)N(CC(=O)N(C)C)c1ccccc1	-9.56% [at 52.9 µM]	–
Cc1cccc(OCCOc2cccc(C)c2)c1	–	3.77 µM (active)
